TGFb inhibitor = TGF-b pathway inhibition | HepG2 CAGA-GFP TGF-b/SMAD3 reporter, GFP fluorescence, 18 h; TGF-beta stimulated, 500 pg/mL final | Potency, µM (top dose mostly 46.1 µM), for inactives: at the highest dose activity, negative = inhibition, hits mostly inhibitors | actives 1.2% (n = 410,000) | AID 588855; also: % is scaled to controls: 0 for no effect and ±100 for the full control effect; nearly all actives have a fitted effect of over 65% in size
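HEPG2 CAGA-GFP cells (1000/well, DMEM with 1% FBS) were pre-incubated 2 h at 37 degrees C, given compound by pin tool, then stimulated with TGF-beta at 500 pg/mL final for 18 h before per-cell GFP fluorescence imaging.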
TDP1 cell noCPT = qHTS for Inhibitors of human tyrosyl-DNA phosphodiesterase 1 (TDP1): qHTS in cells in absence of CPT | Potency, µM (top dose mostly 46.2 µM), for the others: at the highest dose activity change, negative = growth inhibition, actives largely listed as inhibitors | actives 15% (n = 420,000) | DT40 Tdp1-/- hTDP1 cells, no CPT, ATP luminescence, 48 h; also: % is scaled to controls: 0 for no effect and ±100 for the full control effect; nearly all actives have a fitted effect of over 55% in size
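Cells were dispensed at 400 per well, compounds added by pin tool, plates incubated ≥48 hr at 37 °C, then CellTiter-Glo added for 30 min at room temperature before luminescence reading. Line: DT40 Tdp1-/- complemented with hTDP1; camptothecin omitted.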
TDP1 cell CPT = DT40-hTDP1 cell growth loss with CPT | chicken DT40 Tdp1-/-;hTDP1 cells + 20 nM CPT, ATP luminescence, 48 h | Potency, µM (highest dose often 46.2 µM), inactives show top-dose activity change, negative = growth inhibition, usual class: inhibitors | actives 12% (n = 420,000) | AID 686979; also: % is scaled to controls: 0 for no effect and ±100 for the full control effect; nearly all actives have a fitted effect of over 55% in size
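Chicken DT40 Tdp1-/- cells complemented with human TDP1, 400 cells/well, exposed to compounds plus 20 nM camptothecin for at least 48 h at 37 C; viability read as ATP content by CellTiter-Glo luminescence.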
S2 tox = viability counter-screen for ATXN expression inhibitors | S2 cells (HEK-293 line with an ATXN2-luciferase reporter) viability, CellTiter-Fluor protease fluorescence, 24 h | Potency, µM (highest dose often 56.7 µM), usual class: cytotoxic | actives 0.49% (n = 400,000) | AID 651635; also: nearly all actives have a fitted effect of over 40% in size
HepG2 viability = kills HepG2 cells in TGF-b inhibitor counter-screen; HepG2 CAGA-GFP viability, ATP luminescence, 18 h; Potency, µM (top dose mostly 46.1 µM), without a hit: at the top dose activity change, negative = cytotoxicity, actives largely listed as cytotoxic; actives 0.76% (n = 410,000); AID 588856
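CellTiter-Glo luminescence gave cytotoxicity after 18 hours at 37 degrees C. The cells were HepG2 CAGA-GFP in 1% FBS DMEM, stimulated with 500 pg/mL TGF-beta after compound addition. %Activity was normalised to no-cell wells (complete cell-killing) and DMSO (no toxicity), and curves were fitted and classified.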
ATXN2 expr inh = ATXN2 expression inhibition. HEK-293 ATXN2-luciferase reporter, luminescence, 24 h. Potency, µM (titrated, usually from 57 µM), for the others: at the highest dose activity change, negative = inhibition, usual class: inhibitors. actives 0.72% (n = 360,000); also: % is scaled to controls: 0 for no effect and ±100 for the full control effect; nearly all actives have a fitted effect of over 55% in size
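qHTS (up to 57 uM final) was run with 24 h compound exposure of reporter cells at 37 °C. Each well was multiplexed: SteadyGlo luminescence measured ATXN2-luciferase expression after a fluorogenic Gly-Phe-AFC viability readout (25 uM final).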
* marks the source's active call; other numbers are inactive results; i = inactive; ? = inconclusive; / = no result given. The list is not random: actives were taken first. Their share in the collection is about 17%. Calls follow the shape of the dose curve; as a rule, active = well fitted curve in the direction sought with a large enough effect; inconclusive = small, poorly fitted or top-dose-only effect, or another doubt; inactive = no such curve, though single readings can be large; an effect the other way counts as inactive or inconclusive. Potency is read from the fitted curve at half-maximal effect.

SMILES	TGFb inhibitor	TDP1 cell noCPT	TDP1 cell CPT	S2 tox	HepG2 viability	ATXN2 expr inh
CC(=O)N1CCCC(c2cc(C(=O)Nc3ccccc3)no2)C1 (stereo not given)	4%	?	-25%	i	-27%	?
O=C(CN1C(=O)COc2ccccc21)NCCCN1CCOCC1	-7%	-16%	2%	i	-14%	-4%
Cn1nc(-c2ccccc2F)c2cc(C(=O)N3CCN(c4ccccc4F)CC3)sc21	?	7.3µM*	4.1µM*	?	-16%	?
COc1ccc(C2/C=C\CN(C(=O)c3ccccc3)C(C)C(=O)N2Cc2ccc(F)cc2)cc1 (stereo not given)	-25%	/	/	/	-14%	/
Cn1ncc2c(O/N=C(\N)c3ccc(C(C)(C)C)cc3)ncnc21	?	2.9µM*	2.6µM*	/	-100%	?
Cc1oc(-c2cccc(Cl)c2)nc1Cn1c(SCc2ccccc2F)nc2ccncc21	?	23µM*	16µM*	i	-13%	4%
Cn1cc(C2NC(=O)c3ccccc3N2)c2ccccc21 (stereo not given)	-12%	1.6µM*	1.2µM*	?	1%	11%
Cc1nc2oc3c(NCC4CCCO4)ncnc3c2c2c1COC(C)(C)C2 (stereo not given)	4%	-1%	0%	/	-13%	/
Cc1ccc(/C=C2\SC(=S)N(CCCC(=O)NNC(=O)c3ccccc3O)C2=O)cc1	5%	18µM*	?	i	-14%	/
CC1C(Br)C(=O)NC(=O)N1Cc1ccccc1 (stereo not given)	-12%	3%	0%	i	-2%	-20%
CCOC(=O)c1ccc(N=c2sc(C(=O)OC)cc(=O)n2CCCN2CCOCC2)cc1	?	15µM*	15µM*	?	-45%	?
COc1ccc(NC(=O)C(=O)NNC(=O)c2ccc(Cl)cc2Cl)cc1	3%	5%	-20%	i	1%	47%
CC(=O)N1CCC2(CC1)OC(=O)C(C)=C2C(=O)NCc1ccc(Cl)cc1	-15%	0%	10%	/	-7%	/
O=C(Nc1ccccc1)Nc1ccc2ncoc2c1	1%	-15%	3%	/	0.25µM*	44%
COc1ccc(C)cc1NC(=O)C(=O)NCC(c1cccnc1)N1CCc2ccccc21 (stereo not given)	-31%	15µM*	?	/	-19%	/
O=C1NC(c2ccccc2O)Nc2ccccc21 (stereo not given)	-3%	-17%	-19%	i	-4%	/
O=C(Nc1cc(S(=O)(=O)N2CCOCC2)ccc1Cl)C(=O)c1c(-c2ccccc2)cc2ccccn12	-12%	23µM*	21µM*	/	-1%	/
Cc1ccccc1C(C(=O)NC1CCCCC1)N(C(=O)CNc1ccc(C#N)cc1)c1cccc(F)c1 (stereo not given)	/	/	/	/	/	3%
COc1ccc(CC(N)c2csc(NC(=O)NCc3ccccc3)n2)cc1 (stereo not given)	-5%	?	21µM*	?	-19%	?
Cc1ccc(S(=O)(=O)Nc2ccc3nc(C)sc3c2)c(C)c1	-13%	15µM*	?	i	-6%	-35%
Cc1nc(-c2ccc(S(=O)(=O)N(Cc3ccccc3)C(C)C)cc2)co1	-15%	15µM*	?	i	-29%	-18%
CC(C)(C)c1cc(CCC(=O)NCc2ccccn2)cc(C(C)(C)C)c1O	-4%	-18%	?	i	-43%	-9%
CC(C)(C)c1nc2ccccc2c2nnc(SCC(=O)Nc3nccs3)n12	14%	4.6µM*	3.3µM*	?	-17%	?
CCOC(=O)COc1ccc(/C=C/[N+](=O)[O-])c(OCC(=O)OCC)c1	?	21µM*	12µM*	10µM*	-64%	8.9µM*

Assay outcomes: PubChem BioAssay, National Center for Advancing Translational Sciences (NCATS)
